Measured values: PubChem BioAssay (NCATS)
Results filed as inconclusive are left out. Entries that show only a call come without a potency. The source made the active and inactive calls. Unless noted, the call rests on the fitted dose curve; in most records, active means well fitted curve in the direction sought with a large enough effect; inconclusive means small, poorly fitted or top-dose-only effect, or another doubt; inactive means no such curve, though single readings can be large; an effect the other way counts as inactive or inconclusive.

Tests used:
[1] = molecular target: Cytochrome P450 3A4 (Homo sapiens) (UniProt P08684); assay: qHTS Assay for Activators of Cytochrome P450 3A4 (AID 885); further: nearly all actives have a fitted effect of over 65% in size
Chain of Cytochrome P450 3A4 (Homo sapiens) (P08684 whole entry, looked up): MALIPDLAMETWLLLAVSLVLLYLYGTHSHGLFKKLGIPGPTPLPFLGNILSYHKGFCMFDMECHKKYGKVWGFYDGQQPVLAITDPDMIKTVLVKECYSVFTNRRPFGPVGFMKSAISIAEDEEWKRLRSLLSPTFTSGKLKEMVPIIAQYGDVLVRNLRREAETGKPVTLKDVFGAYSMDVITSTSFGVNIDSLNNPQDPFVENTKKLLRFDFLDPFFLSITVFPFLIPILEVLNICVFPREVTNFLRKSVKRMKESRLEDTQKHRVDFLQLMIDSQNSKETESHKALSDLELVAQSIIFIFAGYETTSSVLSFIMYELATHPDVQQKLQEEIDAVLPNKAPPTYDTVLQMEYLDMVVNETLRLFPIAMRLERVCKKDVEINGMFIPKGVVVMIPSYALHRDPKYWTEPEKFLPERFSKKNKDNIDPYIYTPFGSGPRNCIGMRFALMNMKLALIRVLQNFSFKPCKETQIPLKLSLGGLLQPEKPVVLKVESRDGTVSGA
Summary of the method: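 Human CYP3A4 dealkylates Luciferin-PPXE to luciferin, which luciferase detection converts to light. Substrate was at its KM (25uM), buffer 200mM KPO4, reaction 60 min at RT.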

[2] = Confirmation and Secondary Assay for Modulators of Hemoglobin Beta Chain Splicing at IVS2 654 locus (AID 910);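 further: per-well total GFP intensity by laser scanning cytometry after 2-day treatment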
Summary of the method: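 HeLa cells stably carrying EGFP interrupted by mutant beta-globin IVS2-654 intron (CMV-driven) were treated with compound for 2 days at 37C; corrected splicing was scored as total peak GFP intensity per well (488 nm excitation, 500-520 nm emission).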

[3] = Confirmation and Secondary Assay for Modulators of Hemoglobin Beta Chain Splicing at IVS2 705 locus (AID 930);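 further: HeLa cells stably expressing the EGFP-705 splicing reporter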
Summary of the method: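 Restored EGFP fluorescence after 2-day compound exposure reports splicing correction in IVS2-705 EGFP reporter HeLa cells; positive control was 500 nM splice-blocking PNA oligo. Signal measured as well total peak GFP intensity (488 nm excitation).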

[4] = qHTS Assay for Lipid Storage Modulators (AID 1519; calls by dose curve); settings: Drosophila S3 cells, BODIPY lipid droplet/cell ratio, laser cytometry, cells loaded with oleic acid; for activity change, negative = inhibition: at 57.5 µM (top of the series)
Summary of the method: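 Cells seeded at 5,000 per well were treated with compounds over a concentration series and loaded with oleic acid (400 uM, as added). Lipid droplet fluorescence (488 nm excitation, 500-530 nm channel) was read by laser-scanning cytometry and normalized to 20 uM Triacsin C.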

[5] = molecular target: Ubiquitin carboxyl-terminal hydrolase 1 (Homo sapiens) (UniProt O94782); assay: Inhibitors of USP1/UAF1: Pilot qHTS (AID 504865);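 further: rhodamine fluorescence freed from ubiquitin-rhodamine substrate followed over time; top concentration of the series differs between compounds; nearly all actives have a fitted effect of over 35% in size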
Chain of Ubiquitin carboxyl-terminal hydrolase 1 (Homo sapiens) (O94782 whole entry, looked up): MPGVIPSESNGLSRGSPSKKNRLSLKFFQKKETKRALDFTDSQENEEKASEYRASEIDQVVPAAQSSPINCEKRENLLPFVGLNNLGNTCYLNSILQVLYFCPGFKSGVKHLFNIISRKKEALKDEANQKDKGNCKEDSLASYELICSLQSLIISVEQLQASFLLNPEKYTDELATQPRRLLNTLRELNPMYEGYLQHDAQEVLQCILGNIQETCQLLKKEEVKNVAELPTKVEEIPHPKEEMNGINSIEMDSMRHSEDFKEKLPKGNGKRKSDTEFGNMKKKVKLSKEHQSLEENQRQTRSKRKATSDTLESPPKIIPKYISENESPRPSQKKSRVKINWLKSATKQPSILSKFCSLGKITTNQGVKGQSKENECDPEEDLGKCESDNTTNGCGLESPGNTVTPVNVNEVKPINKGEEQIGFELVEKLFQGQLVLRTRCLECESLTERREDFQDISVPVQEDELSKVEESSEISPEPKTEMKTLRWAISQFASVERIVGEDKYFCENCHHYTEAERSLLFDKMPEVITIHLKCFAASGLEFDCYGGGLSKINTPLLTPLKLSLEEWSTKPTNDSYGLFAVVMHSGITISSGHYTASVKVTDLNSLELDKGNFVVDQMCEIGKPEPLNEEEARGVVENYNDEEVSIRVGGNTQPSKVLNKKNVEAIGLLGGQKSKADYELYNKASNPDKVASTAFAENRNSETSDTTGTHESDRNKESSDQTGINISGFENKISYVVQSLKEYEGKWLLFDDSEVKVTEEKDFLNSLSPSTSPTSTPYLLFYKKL
Summary of the method: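 1nM USP1/UAF1 + cpd, 15 min RT; start w/ Ub-Rho 150nM final; kinetic FL 480/540 nm, 6 reads q60 s. Buffer 50mM HEPES pH 7.8, 0.5mM EDTA, 1mM TCEP, 0.01% Tween-20, 0.1 mg/ml BSA.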

[6] = molecular target: DNA dC->dU-editing enzyme APOBEC-3G (Homo sapiens) (UniProt Q9HC16); assay: qHTS for inhibitors of Vif-A3G interactions: Validation (AID 588379)
Chain of DNA dC->dU-editing enzyme APOBEC-3G (Homo sapiens) (Q9HC16 whole entry, looked up): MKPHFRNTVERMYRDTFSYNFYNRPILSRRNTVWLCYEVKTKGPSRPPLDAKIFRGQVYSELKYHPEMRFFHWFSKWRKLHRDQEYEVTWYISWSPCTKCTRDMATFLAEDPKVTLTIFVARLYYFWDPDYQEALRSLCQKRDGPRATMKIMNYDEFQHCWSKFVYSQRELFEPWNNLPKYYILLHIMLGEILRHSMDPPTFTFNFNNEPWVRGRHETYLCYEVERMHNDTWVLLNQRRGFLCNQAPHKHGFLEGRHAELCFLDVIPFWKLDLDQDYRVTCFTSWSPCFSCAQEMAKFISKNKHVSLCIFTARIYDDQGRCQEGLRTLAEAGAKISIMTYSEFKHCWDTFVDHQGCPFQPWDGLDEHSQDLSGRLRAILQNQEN
Summary of the method: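 Yellow fluorescence (Ex 488, Em 500-530) of Vif-coexpressing HeLa A3G-eYFP cells, scanned by Acumen cytometer, reports blocked A3G degradation. Cells plated at 700/well overnight at 37 deg C before compound addition, then a further overnight compound incubation at 37 deg C.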

[7] = molecular target: Cytochrome P450 3A4 (Homo sapiens) (UniProt P08684); assay: qHTS Assay for Inhibitors and Substrates of Cytochrome P450 3A4 (AID 884); further: nearly all actives have a fitted effect of over 50% in size; further: potency means the concentration at half of the fitted maximal effect
Summary of the method: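 Luminescent readout of luciferin produced by CYP3A4 (20 nM) dealkylation of Luciferin-PPXE, 25 uM (its KM). NADPH-driven reaction ran 60 min at RT after 10 min compound preincubation; data scaled to 57 uM ketoconazole as 100% inhibition.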

[8] = measured here: cell count channel max response
[9] = measured here: lipid channel max response

SMILES	Potency [1]	Potency [2]	Potency [3]	activity change, negative = inhibition [4]	max response [4, 8]	max response [4, 9]	Potency [5]	outcome [6]	Potency [7]
COC(=O)C1OC(=O)C2O[C@@]23[C@]2(C)C(OC(C)=O)CC4C(C)(C)C(=O)CC[C@]4(C)C2CC[C@@]13C (some centres undefined)	inactive	inactive	inactive	-1.69% (inactive)	-0.434%	4.55%	inactive		
CC(=O)OCC(=O)[C@@]12OC(C)(C)OC1CC1C3CC(F)C4=CC(=O)C=C[C@@]4(C)[C@@]3(F)C(O)C[C@]12C (some centres undefined)		inactive	inactive	5.49% (inactive)	3.91%	12.9%	inactive		
CC(=O)N[C@@H](Cc1c[nH]c2ccccc12)C(=O)O		inactive	inactive	5.86% (inactive)	17.1%	24.9%	inactive		
CC1(C)OC2CC3C4CCC5=CC(=O)C=C[C@@]5(C)[C@]4(F)C(O)C[C@@]3(C)[C@]2(C(=O)CO)O1 (some centres undefined)		inactive	inactive	-5.31% (inactive)	-0.616%	-3.49%	inactive		
CC1CC[C@@]2(C(=O)O)CCC3(C)C(=CCC4[C@]5(C)CC(O)C(O)[C@](C)(CO)C5C(O)C[C@@]43C)C2C1C (some centres undefined)		inactive	inactive	7.29% (inactive)	14.9%	28.6%	inactive		
C[C@]12CCC3c4ccc(OS(=O)(=O)O)cc4CCC3C1CCC2=O (some centres undefined)		inactive	inactive	9.98% (inactive)	6.42%	22.2%	inactive		
NC(Cn1ccc(=O)c(O)c1)C(=O)O (centres undefined)		inactive	inactive	3.76% (inactive)	3.01%	10.8%	inactive		
COc1cc(-c2cc(=O)c3c(O)c(OC)c(OC)c(OC)c3o2)cc(OC)c1OC	inactive	inactive	inactive	0.715% (inactive)	5.14%	8.84%	inactive		
Cc1onc(-c2ccccc2Cl)c1C(=O)NC1C(=O)N2C1SC(C)(C)C2C(=O)O (centres undefined)		inactive	inactive	9.93% (inactive)	11.3%	24.6%	inactive		
CC(=O)OC1C[C@]2(C)[C@@H](CC(O)C3[C@]4(C)CCC(O)C(C)[C@@H]4CC[C@]32C)/C1=C(/CCC=C(C)C)C(=O)O (some centres undefined)		inactive	inactive	5.26% (inactive)	12.3%	24.1%	inactive		
CC(=O)SC1CC2=CC(=O)CC[C@@]2(C)C2CC[C@@]3(C)[C@@H](CC[C@@]34CCC(=O)O4)C12 (some centres undefined)		inactive	inactive	-11.4% (inactive)	20.1%	9.46%	inactive		
CC(CCC(=O)O)C1CCC2C3CC[C@H]4CC(O)CC[C@@]4(C)C3CC(O)[C@]12C (some centres undefined)		inactive	inactive	8.52% (inactive)	-1.9%	10.5%	inactive		
C=C[C@]1(C)CC(=O)[C@@]2(O)[C@@]3(C)C(O)CCC(C)(C)C3C(O)C(OC(C)=O)[C@@]2(C)O1 (some centres undefined)	inactive	inactive	inactive	3.86% (inactive)	19.4%	25.9%	inactive		
O=C(O)CCC(=O)C(=O)O (tested in a mixture with another compound)		inactive	inactive	3.77% (inactive)	11.4%	18.6%	inactive		
O=S(=O)(O)c1cc(N=C=S)ccc1/C=C/c1ccc(N=C=S)cc1S(=O)(=O)O		inactive	inactive	9.64% (inactive)	-3.47%	10.3%	inactive		
CCCCN1CCCCC1C(=O)Nc1c(C)cccc1C (centres undefined)	inactive	inactive	inactive	7.02% (inactive)	11.8%	21.2%	inactive		
O=C(O)CCC(=O)OC[C@@H](NC(=O)C(Cl)Cl)C(O)c1ccc([N+](=O)[O-])cc1 (some centres undefined)		inactive	inactive	7.24% (inactive)	16.6%	25.2%	inactive		
NCC1O[C@@H](OC2C(N)CC(N)C(O)C2O[C@@H]2OC(CO)C(O)C2O)C(N)C(O)C1O (some centres undefined)		inactive	inactive	6.74% (inactive)	5.17%	12.7%	inactive		
COc1ccc(-c2coc3cc(OC(C)=O)cc(OC(C)=O)c3c2=O)cc1	inactive	inactive	inactive	-2.95% (inactive)	3.34%	2.84%	inactive		
CCC(=O)OCC(=O)C1(OC(=O)CC)C(C)CC2C3C(Cl)CC4=CC(=O)C=C[C@@]4(C)C3C(O)C[C@@]21C (some centres undefined)		inactive	inactive	4.4% (inactive)	1.88%	8.57%	inactive		
C[C@]12C=CC(=O)C=C1CCC1C2C(=O)C[C@]2(C)C1CC[C@]2(O)C(=O)CO (some centres undefined)		inactive	inactive	8.15% (inactive)	19.1%	31.9%	inactive		
CC1(C)CC23C(=O)CCC(O)C2(C)CCC13 (centres undefined)	inactive	inactive	inactive	0.112% (inactive)	8.4%	10.8%	inactive		
COc1ccc(C2CC(=O)c3ccc(OC)cc3O2)cc1 (centres undefined)	inactive	inactive	inactive	10.2% (inactive)	32.1%	45.7%	inactive		

SMILES	Potency [1]	Potency [2]	Potency [3]	activity change, negative = inhibition [4]	max response [4, 8]	max response [4, 9]	Potency [5]	outcome [6]	Potency [7]
CC1(C)SC2C(NC(=O)COc3ccccc3)C(=O)N2C1C(=O)O (centres undefined)		inactive	inactive	3.45% (inactive)	17.3%	22.6%	inactive		
CCC1OC(=O)C(C)[C@@H](O[C@H]2C[C@@](C)(OC)C(O)C(C)O2)C(C)[C@@H](O[C@@H]2OC(C)CC(N(C)C)C2O)[C@@](C)(O)CC(C)CN(C)C(C)C(O)[C@]1(C)O (some centres undefined)		inactive	inactive	0.114% (inactive)	12.3%	14.1%	inactive		
CC(C)(C)NC[C@@H](O)COc1nsnc1N1CCOCC1		inactive	inactive	13.4% (inactive)	16.2%	36.5%	inactive		
COC1C[C@@H](O[C@@H]2C(C)C(=O)OC(C)C(C)[C@H](OC(C)=O)C(C)C(=O)[C@@]3(CO3)CC(C)C(OC3OC(C)CC(N(C)C)[C@H]3OC(C)=O)C2C)OC(C)[C@@H]1OC(C)=O (some centres undefined)		inactive	inactive	6.97% (inactive)	18.9%	24.4%	inactive		
O=C(O)C1=CC(O)[C@@H](O)C(O)C1 (some centres undefined)		inactive	inactive	3.18% (inactive)	15.5%	22.2%	inactive		
CC(=O)OCC(=O)[C@@]1(O)CCC2C3CC[C@H]4CC(O)CC[C@@]4(C)C3C(=O)C[C@]21C (some centres undefined)		inactive	inactive	4.69% (inactive)	-0.527%	6.2%	inactive		
CC(=O)OCC(=O)[C@]1(O)C(C)CC2C3CCC4=CC(=O)C=C[C@@]4(C)[C@]3(F)C(O)C[C@@]21C (some centres undefined)	inactive	inactive	inactive	-6.8% (inactive)	9.77%	2.72%	inactive		
COc1cc(-c2oc3cc(O)ccc3c(=O)c2O)ccc1O	inactive	inactive	inactive	-2.65% (inactive)	-22.8%	-26.5%	inactive		
CC(CCC(=O)O)C1CCC2C3C(O)C[C@@H]4CC(O)CC[C@@]4(C)C3CC(O)[C@]12C (some centres undefined)		inactive	inactive	4.41% (inactive)	-4.16%	0.136%	inactive		
Cc1cc(O)c(C=O)c(O)c1C(=O)O	inactive	inactive	inactive	3.98% (inactive)	6.58%	11.5%	inactive		
Fc1ccc([C@H]2CCNCC2COc2ccc3c(c2)OCO3)cc1 (some centres undefined)		inactive	inactive	12.8% (inactive)	-0.955%	14.7%	inactive		
CC(C)CC(NC(=O)OCC1c2ccccc2-c2ccccc21)C(=O)O (centres undefined)		inactive	inactive	2.46% (inactive)	10.8%	14.5%	inactive		
C=C1CC[C@@H]2O[C@@]2(C)CC[C@H]2[C@H]1CC2(C)C	inactive			1.31% (inactive)	22.2%	21.2%		inactive	
CC[C@@H]1OC(=O)[C@@H](C)[C@H](O[C@H]2C[C@@](C)(OC)[C@@H](O)[C@H](C)O2)C(C)[C@H](O[C@H]2O[C@@H](C)C[C@@H](N(C)C)[C@@H]2O)[C@@](C)(O)C[C@H](C)C(=O)[C@@H](C)[C@H](O)[C@@]1(C)O (some centres undefined)	inactive			6.26% (inactive)	3.51%	7.04%		inactive	15.8 µM (active)
CC1OC(OCC2OC(Oc3c(-c4ccc(O)c(O)c4)oc4cc(O)cc(O)c4c3=O)C(O)C(O)C2O)C(O)C(O)C1O (centres undefined)				-1.77% (inactive)	-20.3%	-20.8%		inactive	
CC(N)C(O)c1cccc(O)c1 (centres undefined)		inactive	inactive	8.66% (inactive)	6.62%	19.6%	inactive		
C=C1C[C@@]23C[C@@]1(O)CCC2[C@@]12C=CC(O)[C@](C)(C(=O)O1)C2C3C(=O)O (some centres undefined)		inactive	inactive	1.95% (inactive)	6.93%	10.6%	inactive		
COC(=O)C1C(O)CC[C@@H]2CN3CCc4c([nH]c5ccccc45)C3C[C@@H]12 (some centres undefined)		inactive	inactive	4.48% (inactive)	19.7%	26.3%	inactive		
C[C@]12CCC3c4ccc(OC(=O)c5ccccc5)cc4CCC3C1CCC2=O (some centres undefined)		inactive	inactive	11.1% (inactive)	14.4%	28.4%	inactive		
CC(=O)OC1CC(OC(C)=O)[C@]2(C)C(CC(O)[C@]3(C)C2CC[C@@]2(C)C(c4ccoc4)OC(=O)C4O[C@]432)C1(C)C (some centres undefined)	inactive	inactive	inactive	-15.6% (inactive)	-1.7%	-11.8%			2.51 µM (active)
COc1c2ccoc2nc2c(OC)c(OCC(O)C(C)(C)O)ccc12 (centres undefined)	inactive	inactive	inactive	9.6% (inactive)	16.9%	29.2%		inactive	
CC1=C(C(=O)O)N2C(=O)C(NC(=O)C(N)c3ccc(O)cc3)C2SC1 (centres undefined)		inactive	inactive	7.51% (inactive)	4.8%	14.9%	inactive		
O=C(/C=C/c1ccc(O)c(O)c1)O[C@@H]1C[C@@](O)(C(=O)O)C[C@H](O)[C@@H]1O				-7.73% (inactive)	3.01%	-5.95%		inactive	inactive
